Hits are enriched below; roughly 6.2% of the tested compounds scored in any of these assays.
NTR1 agonist: activates human neurotensin receptor 1 | P30989 | NTR1-U2OS beta-arrestin-GFP spot imaging, agonist mode | activation, % at 20 µM | hit rate 0.17% among 330,000 | AID 493036;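 active means activation at or above 40% of the spot to cytoplasm intensity ratio, with at least 20 cells analyzed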;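 further: 0% = DMSO without peptide and 100% = 100 nM NTR1 peptide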
AHR activator: activates the human aryl hydrocarbon receptor; P35869; AHR-responsive luciferase reporter cells, luminescence; activation, % at 5 µM; hit rate 2.5% among 320,000; in the data active means activation above about 47%;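 further: 0% = vehicle wells and 100% = reference agonist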
Target sequence (P35869 whole entry, looked up): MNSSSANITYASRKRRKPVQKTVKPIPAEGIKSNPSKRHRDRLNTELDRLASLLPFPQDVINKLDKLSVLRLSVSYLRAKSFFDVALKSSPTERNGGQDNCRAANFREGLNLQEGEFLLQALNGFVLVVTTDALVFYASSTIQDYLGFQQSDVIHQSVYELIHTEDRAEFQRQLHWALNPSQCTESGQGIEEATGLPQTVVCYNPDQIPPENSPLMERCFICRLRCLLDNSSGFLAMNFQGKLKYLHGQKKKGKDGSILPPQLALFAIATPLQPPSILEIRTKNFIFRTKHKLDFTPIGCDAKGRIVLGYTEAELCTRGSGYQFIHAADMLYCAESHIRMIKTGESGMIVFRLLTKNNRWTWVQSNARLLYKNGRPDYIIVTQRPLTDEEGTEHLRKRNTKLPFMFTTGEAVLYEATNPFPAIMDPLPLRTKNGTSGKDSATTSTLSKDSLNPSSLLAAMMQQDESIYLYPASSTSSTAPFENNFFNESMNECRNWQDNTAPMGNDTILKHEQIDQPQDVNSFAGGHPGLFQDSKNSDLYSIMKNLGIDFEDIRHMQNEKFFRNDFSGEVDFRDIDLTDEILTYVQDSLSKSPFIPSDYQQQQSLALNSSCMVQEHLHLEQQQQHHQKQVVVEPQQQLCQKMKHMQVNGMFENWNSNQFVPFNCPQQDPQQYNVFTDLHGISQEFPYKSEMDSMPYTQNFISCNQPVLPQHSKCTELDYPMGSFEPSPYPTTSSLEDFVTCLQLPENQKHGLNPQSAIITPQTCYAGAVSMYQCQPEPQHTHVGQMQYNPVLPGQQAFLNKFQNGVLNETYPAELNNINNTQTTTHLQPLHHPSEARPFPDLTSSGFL
Cardio protect: myocardial damage modulation in H9c2 cells; H9c2 cardiomyocytes, H2O2 injury protection, ATPLite, 2 h; protection from H2O2 cell death, % at 20 µM; hit rate 0.63% among 360,000;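 active means compounds giving at least 50% protection of heart cells from peroxide-induced death in the single-dose screen, raw or plate-pattern-corrected value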;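 further: 0% = DMSO wells with peroxide and 100% = DMSO wells without peroxide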
AI-2 QS mod: Vibrio harveyi AI-2 quorum sensing modulation; Vibrio harveyi JMH597 AI-2 luminescence/OD600 ratio, 9 h; stronger effect = lower value; strain lacks LuxN and CqsS sensors; 0 = neutral-control median; activity change, % at 7.5 µM; hit rate 0.4% among 300,000; in the data active means activity change below about -75%, passing the limit was not always enough;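 further: luminescence divided by OD600 gain over 9 h not by final OD600 alone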
SUMO Mot1 rescue: SUMOylation pathway inhibition by Mot1-301 growth rescue; growth rescue, % at 18.8 µM; S. cerevisiae Mot1-301 growth rescue, ATP luminescence, 38.5C; percent above DMSO median, 100 means doubled; hit rate 1% among 320,000;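 active means every valid replicate shows activation above 250% relative to neutral control wells; inactive means the rest, any valid replicate at or below 250%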;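 further: OY570 slx delta 5 strain wells were the positive control but not used for scaling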
GRIN3A LBD mod: modulators (binders) of human NR3A ligand-binding domain; NR3A LBD differential scanning fluorimetry, Tm shift; 0% = protein alone, 100% = glycine-bound protein; Tm shift relative to glycine control, % at 25 µM; hit rate 2.5% among 340,000;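 active means melting temperature shift of at least 10% of the positive control shift, at one fixed dose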
* hit, by the source's call; i = inactive; . = no result shown.

SMILES	NTR1 agonist	AHR activator	Cardio protect	AI-2 QS mod	SUMO Mot1 rescue	GRIN3A LBD mod
Cc1cc(C)c(CSc2nnnn2-c2ccc(C(=O)O)cc2)c(C)c1	2	-1	-2	15	581*	0
COc1ccc(CN(C)C[C@@H]2OCc3cnnn3CCCC(=O)N([C@@H](C)CO)C[C@H]2C)cc1	.	.	6	.	.	.
O=C(Cc1ccccc1[N+](=O)[O-])NNC(=O)Nc1ccc2c(c1)OCO2	0	21	6	-8	-8	-1
COCCCN(C(=O)Cc1ccc(S(=O)(=O)N2CCOCC2)s1)c1c(N)n(Cc2ccccc2)c(=O)[nH]c1=O	.	.	7	.	.	1
COc1ccc(NC(=O)Nc2ccc3c(c2)CCC3)cc1	1	-3	0	18	20	14*
CCc1nc(SCC(=O)c2ccccc2)c2ccccc2n1	7	51*	16	38	12	-2
COc1cccc(NC(=O)N2CCCC2C(=O)Nc2cc(C)ccc2OC)c1 (centres undefined)	0	1	-6	5	-6	-2
C[C@@H](CSc1ccc(Br)cc1)CN1CC[C@H](C(C)(C)C)CCC1=O	8	-1	-24	.	-3	10*
CC(=O)N1CCOc2ccc(S(=O)(=O)NC(C)c3ccccc3)cc21 (centres undefined)	0	0	2	.	3	0
COc1cccc(-n2c(SCC(=O)NC3CC3)nc3ccccc3c2=O)c1	.	.	7	.	.	.
CC(=O)c1ccc(N2CCN(S(=O)(=O)c3ccc4c(c3)CCC(=O)N4)CC2)cc1	.	.	-8	.	.	.
COc1cccc(C2C(C(=O)c3cccs3)=C(O)C(=O)N2CCN2CCOCC2)c1OC (centres undefined)	-2	.	-2	3	.	-1
CC(C)c1ccc(NC(=O)c2cccnc2)cc1	0	38	-7	36	-32	1
O=C(N/N=C/c1ccc(OCc2ccccc2)cc1)c1cccs1	8	1	-6	13	-2	21*
O=C(Nc1ccc(N2CCN(C(=O)c3cccs3)CC2)cc1)c1ccc(F)cc1	1	-10	3	34	10	-13
Oc1cccc(/C=N/Nc2cc(N3CCOCC3)nc(N3CCOCC3)n2)c1	1	-8	5	7	15	-2
N=c1oc2ccccc2cc1-c1nc(-c2ccccc2)cs1	17	59*	47	12	0	-20
Cc1ccn(-c2ccc(NC(=O)c3cccs3)cc2)n1	0	-5	-17	15	69	26*
CCCSc1nnc(CSc2nc3nc(C)cc(C)n3n2)o1	0	4	-1	41	1	-1
COc1ccc(CCN2C(=O)C(Oc3ccccc3C)C2c2ccc3c(c2)OCO3)cc1 (centres undefined)	5	1	-4	5	-9	0
Cc1ccc(S(=O)(=O)Nc2ccc3nc(C)oc3c2)cc1	.	.	-13	.	.	11*
O=[N+]([O-])c1cccc(N/N=C/c2ccc(N3CCOCC3)cc2)c1	27	-2	13	10	115	22*
Cc1onc(-c2ccccc2)c1C(=O)NCCc1ccc(S(N)(=O)=O)cc1	5	76*	0	17	459	-2
O=C(Nc1cccc(Cl)c1)Nc1cc(S(=O)(=O)N2CCCCC2)ccc1Cl	5	11	-15	11	-11	11*
N#C/C(=C/c1cccc(O)c1)C(=O)NCc1ccc(Cl)cc1	14	0	-5	-15	i	-5
SMILES	NTR1 agonist	AHR activator	Cardio protect	AI-2 QS mod	SUMO Mot1 rescue	GRIN3A LBD mod
CN(C)c1nc(Cl)nc2c1nc(Cl)n2C1CCCCO1 (centres undefined)	.	.	3	.	.	2
CCn1ncc(Br)c1C(=O)Nc1sc2c(c1C(N)=O)CCC2	3	49*	2	13	-1	-2
CCOc1ccc2ccccc2c1/C=N/NC(=O)c1cc(C)[nH]n1	4	12	1	7	56	4
O=C(CCn1c(=O)[nH]c2ccsc2c1=O)NCc1ccc(F)cc1	0	0	-3	10	451*	0
Cc1nc2ccccc2n1CCN1CCOCC1	0	72*	0	7	9	1
Cc1cc(C(=O)NCC(=O)OC(C)C(=O)N2CCOCC2)ccc1[N+](=O)[O-] (centres undefined)	2	-1	8	.	130	0
COc1cc(C(=O)O[C@H]2CC(C)=CC[C@@]3(C)CC[C@@](O)(C(C)C)[C@H]23)ccc1O	33	2	-2	11	29	-1
Cc1c(C(=O)N2CCOCC2)sc2ncnc(N3CCc4ccccc4C3)c12	-1	28	8	15	-6	0
COc1ccc(/C(C)=N/NC(=O)CNC(=O)/C=C\c2ccccc2OC)c(OC)c1	0	9	4	37	-9	2
CCS(=O)(=O)Nc1cc(-c2nc3cccnc3s2)ccc1C	2	70*	20	9	-3	-3
COC(=O)c1sc(=S)n(-c2ccccc2OC)c1N	-1	-2	2	6	-1	3
CCn1ncc(Br)c1C(=O)Nc1ccc(C(C)C)cc1	6	77*	-7	22	-3	2
COc1cc(NC(=O)C2C3C=CC(C3)C2C(=O)O)ccc1NC(=O)c1ccccc1 (centres undefined)	1	56*	1	22	-25	4
CC(CC(=O)OCC(=O)Nc1ccc2[nH]c(=O)[nH]c2c1)c1ccccc1 (centres undefined)	-2	1	-3	.	-6	1
CC1Cc2nc(SCC(=O)NCC3CCCO3)n(-c3ccc(F)cc3)c(=O)c2S1 (centres undefined)	1	0	5	20	203	0
COc1ccccc1NC(=O)Nc1nnc(C(C)c2ccccc2)s1 (centres undefined)	8	15	-6	-4	27	-2
O=c1[nH]c(-c2ccc(F)cc2)nc2c1sc(=S)n2-c1ccccc1	2	2	-20	4	966*	-3
CC(C)C(=O)NC(c1cccs1)c1cc([N+](=O)[O-])c2cccnc2c1O (centres undefined)	1	2	56*	39	155	-4
C=CCN1C(=O)c2ccc(C(=O)OCC(=O)Nc3ccc(S(N)(=O)=O)cc3)cc2C1=O	1	3	2	2	-9	17*
COCCN(CCOC)c1nc(-c2ccc(C)cc2)nc2ccccc12	14	32	6	18	5	-1
O=C(CCS(=O)(=O)c1ccccc1)Nc1ccc(-c2nc3ccccc3s2)c(O)c1	0	27	-4	26	1	15*
CCCSc1ccc([C@@H]2[C@H]3C(=O)N(CC)C(=O)[C@H]3[C@]3(C(=O)OC)CCCCN23)cc1	-3	5	-15	3	20	-3
CC(=NCCc1c(C)[nH]c2ccc(OCc3ccccc3)cc12)C1=C(O)CC(c2ccccc2)CC1=O (centres undefined)	3	77*	-1	11	0	2
CC(C)c1c(C(=O)N/N=C/c2cccc(OCc3ccccc3)c2)nnn1-c1nonc1N	18	1	-15	19	16	24*
